Results with a measured potency or affinity are listed apart.

This passage reports Inhibition results from ChEMBL document CHEMBL4513146, “CO-ADD screening of Karazin Kharkiv National University (Ukraine) compounds”.

The test system of test [1] is Staphylococcus aureus. The settings on record: Concentration 32 ug.mL-1;; ASSAY_TEST Inhibition of Bacterial Growth; detection method Absorption (OD600); MEDIA CAMHB; plate type 384well; NBS; CORNING #3640; time 18 hr.
Test [2] relates to Escherichia coli. The note with it: Concentration 32 ug.mL-1;; ASSAY_TEST Inhibition of Bacterial Growth; detection method Absorption (OD600); MEDIA CAMHB; plate type 384well; NBS; CORNING #3640; time 18 hr.

On to `COc1cc(-c2nnc3c(=O)n(Cc4ccc(Cl)cc4)ccn23)cc(OC)c1OC`, for which the figures for the Inhibition in test [1] and in test [2] were 11.84% and -0.28%, respectively.

On to `Cc1ccc(-c2nc(CSc3nc4ccccc4n4c(C(C)C)nnc34)c(C)o2)cc1`, for which the Inhibition (in general, the change of the read-out against control, counted positive when it falls) in test [1] is recorded as -8.56%; in test [2], -6.52%.

In the case of `COc1ccccc1-n1ccn2c(SCC#N)nnc2c1=O`, the Inhibition is reported as 15.53% in test [1] and 0.38% in test [2].

In the case of `CC(=O)c1ccc(NC(=O)Cn2nc3ccc(-c4ccc(C)c(C)c4)nn3c2=O)cc1`, the Inhibition in test [1] was 9.12%; in test [2], -4.24%.

Consider `Cc1c(Cl)cccc1-n1ccn2c(=O)n(Cc3ccccc3Cl)nc2c1=O`, for which the Inhibition in test [1] was -12.86%; in test [2], -11.83%.

Regarding `Cc1ccc(-c2cc3c4nnc(SCC(=O)Nc5cccc(Br)c5)n4ccn3n2)cc1`, the figures for the Inhibition in test [1] and in test [2] were 5.15% and -4.56%, respectively.

As to `COc1ccc(-c2cc3c4nn(CC(=O)Nc5ccccc5OC)c(=O)n4ccn3n2)cc1`, the Inhibition in test [1] is given as 2.83%; in test [2] it was -1.9%.

As for `Cc1ccccc1N1CCN(c2nccn3c(=O)n(CC(=O)NCc4cc(F)cc(F)c4)nc23)CC1`, the Inhibition in test [1] is recorded as 9.65%; in test [2], -0.75%.

Consider `O=c1c2sccc2n2c(=O)n(Cc3ccccc3Cl)nc2n1CCc1ccccc1`, for which the Inhibition is recorded as 10.44% in test [1] and 0.77% in test [2].

Regarding `Cc1cc(NC(=O)CSc2nc3ccccc3n3cnnc23)ccc1Br`, the values for the Inhibition in test [1] and in test [2] were 13.29% and 3.15%, respectively.

As to `CC(C)c1nnc2c(=O)n(CC(=O)Nc3cccc(Cl)c3)c3ccccc3n12`, the Inhibition is recorded as 5.77% in test [1] and -3.24% in test [2].

Consider `O=C(Cn1nc2ccc(Sc3cccc(F)c3)nn2c1=O)Nc1ccc2c(c1)OCCO2`, for which the values for the Inhibition in test [1] and in test [2] were 11.29% and -2.18%, respectively.

Turning to `CCOc1ccc(C(=O)CSc2nnc3c(=O)n(-c4ccc(Br)cc4)ccn23)cc1`, the Inhibition in test [1] is on record as 15.75%; in test [2], -1.32%.

For the molecule `Cc1ccccc1CN(c1ccc(C(C)C)cc1)S(=O)(=O)c1cccn2cnnc12`, the values for the Inhibition in test [1] and in test [2] were 17.72% and 2.74%, respectively.

In the case of `Cc1cccc(Cn2nc3c(=O)n(-c4cccc(Cl)c4C)ccn3c2=O)c1`, the Inhibition in test [1] is -1.78%; in test [2], -16.69%.

On to `Cc1ccc(-c2cc3c4nn(CC(=O)Nc5c(C)cccc5C)c(=O)n4ccn3n2)cc1`, for which the Inhibition in test [1] is on record as 9.95%; in test [2] it was 0.29%.

Regarding `Cc1ccc(N(Cc2cccc(C)c2)S(=O)(=O)c2cccn3c(C)nnc23)cc1`, the Inhibition in test [1] was -2.01%; in test [2], -15.69%.

In the case of `CCOc1ccccc1NC(=O)Cn1nc2c(SC3CCCCC3)nccn2c1=O`, the values for the Inhibition in test [1] and in test [2] were 3% and -8.56%, respectively.

Turning to `COc1ccc(CNC(=O)Cn2nc3c(SC4CCCCC4)nccn3c2=O)cc1`, the Inhibition was 8.37% in test [1] and -2.77% in test [2].

Regarding `Cc1cc2nn(CC(=O)Nc3ccc(F)cc3F)c(=O)n2c(Nc2ccc(F)c(C)c2)n1`, the Inhibition in test [1] is recorded as 5.82%; in test [2], -5.59%.

Take `CCc1nnc2c(S(=O)(=O)N(Cc3cccc(OC)c3)c3cccc(C)c3)cccn12`: the Inhibition is on record as 10.64% in test [1] and -1.22% in test [2].

`O=S(=O)(c1ccc2nncn2c1)N(Cc1ccccc1)c1ccc(F)c(F)c1`: the Inhibition was -0.12% in test [1] and -6.68% in test [2].

For the molecule `CCc1cccc(NC(=O)CSc2nnc3c(=O)n(-c4cccc(OC)c4)ccn23)c1`, the Inhibition was 9.81% in test [1] and -1.21% in test [2].

`CCOc1ccc(-n2ccn3c(SC(CC)C(=O)Nc4cc(F)ccc4F)nnc3c2=O)cc1` (configuration not stated): the Inhibition in test [1] was 7.7%; in test [2], -0.34%.

Turning to `Cc1ccc(CNC(=O)Cn2nc3c(Oc4ccccc4C)nccn3c2=O)cc1`, the Inhibition in test [1] is on record as 5.58%; in test [2] it was -1.39%.

As for `Cc1ccc(-c2ccc3nn(CC(=O)Nc4cccc(Cl)c4)c(=O)n3n2)cc1C`, the Inhibition in test [1] is on record as -4.46%; in test [2] it was -9.75%.

Regarding `Cc1c(Cl)cccc1NC(=O)Cn1nc2c3c4c(sc3ncn2c1=O)CCCCC4`, the results for the Inhibition in test [1] and in test [2] were 3.69% and -0.38%, respectively.

`Cc1cc2nn(CC(=O)Nc3cc(F)ccc3F)c(=O)n2c(Nc2ccc(F)c(C)c2)n1`: the Inhibition in test [1] is on record as -14.31%; in test [2], 0.42%.

Turning to `Cc1cccc(Sc2nccn3c(=O)n(CC(=O)Nc4ccc(Br)cc4C)nc23)c1`, the results for the Inhibition in test [1] and in test [2] were 8.48% and -5.33%, respectively.

Regarding `CCc1nnc2c(S(=O)(=O)N(Cc3cc(F)cc(F)c3)c3ccc(C)cc3)cccn12`, the Inhibition in test [1] is 10.46%; in test [2] it was -5.17%.

With `O=C(CSc1nc2ccccc2n2c(-c3ccccc3)nnc12)Nc1ccc(Br)cc1`, the Inhibition in test [1] is recorded as 12.1%; in test [2], -0.27%.

On to `CCc1nnc2ccc(S(=O)(=O)N(Cc3ccccc3F)c3ccc(OC)cc3)cn12`, for which the Inhibition is 11.76% in test [1] and -5.17% in test [2].

Consider `Cc1ccc(Cl)cc1NC(=O)CSc1nnc2c(=O)n(-c3ccccc3)ccn12`, for which the figures for the Inhibition in test [1] and in test [2] were 7.91% and -1.12%, respectively.

Turning to `Cc1cccc(N(Cc2cccc(Cl)c2)S(=O)(=O)c2cccn3c(C)nnc23)c1`, the Inhibition in test [1] is 2.81%; in test [2], -5.89%.

Regarding `Cc1cc(C)cc(Nc2nc(C)cc3nn(CC(=O)Nc4cc(F)cc(F)c4)c(=O)n23)c1`, the Inhibition in test [1] is on record as 7.68%; in test [2], -2.61%.

Consider `O=c1c2nn(Cc3ccccc3Cl)c(=O)n2ccn1-c1ccccc1`, for which the figures for the Inhibition in test [1] and in test [2] were -1.67% and -5.84%, respectively.

For `CCCCc1ccc(NC(=O)CSc2nnc3c4cc(-c5ccc(C)cc5)nn4ccn23)cc1`, the Inhibition in test [1] is reported as 10.93%; in test [2], 0.28%.

For `COc1ccc(CN(c2ccc(OC)cc2)S(=O)(=O)c2ccc3nnc(C)n3c2)cc1`, the Inhibition is given as 4.23% in test [1] and -1.31% in test [2].

Regarding `COc1ccc(NC(=O)Cn2nc3c(N4CCOCC4)nccn3c2=O)cc1Cl`, the Inhibition in test [1] is recorded as 10.11%; in test [2], -1.05%.

As for `Cc1ccc(-c2cc3c4nn(CC(=O)N5CCN(c6ccccc6F)CC5)c(=O)n4ccn3n2)cc1C`, the values for the Inhibition in test [1] and in test [2] were 8.03% and 4.31%, respectively.

Consider `Cc1ccc(Cl)cc1NC(=O)Cn1nc2c(N3CCOCC3)nc3ccccc3n2c1=O`, for which the Inhibition in test [1] is reported as -1.67%; in test [2], -9.52%.

In the case of `CCc1nnc2c(S(=O)(=O)N(Cc3ccc(OC)c(F)c3)c3ccccc3)cccn12`, the Inhibition in test [1] amounted to 14.47%; in test [2], 1.05%.

Take `CCOc1ccc(-n2ccn3c(SCC(=O)Nc4cc(F)ccc4F)nnc3c2=O)cc1`: the Inhibition in test [1] is recorded as -3.91%; in test [2], 1.2%.

Regarding `O=C(Cn1nc2ccc(SCc3ccc(Cl)cc3)nn2c1=O)Nc1cccc(F)c1`, the Inhibition in test [1] was -14.75%; in test [2] it was -12.61%.

`COc1cccc(-n2ccn3c(SCC(=O)Nc4ccc(F)cc4F)nnc3c2=O)c1`: the Inhibition in test [1] is recorded as 12.12%; in test [2], -6.2%.

As for `COC(=O)c1ccc(NC(=O)Cn2nc3c4sc(N5CCCC5)nc4ncn3c2=O)cc1`, the Inhibition is -12.82% in test [1] and -9.22% in test [2].

`CCc1cccc(NC(=O)Cn2nc3ccc(SC4CCCCC4)nn3c2=O)c1`: the Inhibition in test [1] is 13.65%; in test [2] it was -0.36%.

`COc1ccc(CN(c2ccc(C(C)C)cc2)S(=O)(=O)c2cccn3cnnc23)cc1`: the Inhibition in test [1] came to 4.26%; in test [2], 1.37%.

Take `CCc1ccccc1Sc1nccn2c(=O)n(CC(=O)Nc3cccc(C)c3)nc12`: the results for the Inhibition in test [1] and in test [2] were 2.29% and -6.79%, respectively.

In the case of `O=C(CSc1nnc2c(=O)n(-c3ccccc3)ccn12)Nc1ccc(F)cc1`, the results for the Inhibition in test [1] and in test [2] were 5.78% and -2.43%, respectively.

With `COc1ccc(NC(=O)Cn2nc3c(Sc4ccccc4)nccn3c2=O)cc1`, the Inhibition in test [1] was 7.67%; in test [2], -3.96%.

With `Cc1ccc(-n2ccn3c(=O)n(Cc4cccc(Cl)c4)nc3c2=O)cc1C`, the Inhibition in test [1] is recorded as 7.38%; in test [2], 0.11%.

In the case of `COc1ccc(CNC(=O)Cn2nc3c(N4CCN(c5ccccc5C)CC4)nccn3c2=O)cc1`, the Inhibition in test [1] is 6.39%; in test [2] it was -3.43%.

As to `CCC(Sc1nnc2c(=O)n(-c3cccc(OC)c3)ccn12)C(=O)Nc1ccccc1C` (configuration not stated), the figures for the Inhibition in test [1] and in test [2] were -3.13% and -2.17%, respectively.

Turning to `COc1ccc(Cn2nc3ccc(-c4ccc(Cl)cc4)nn3c2=O)cc1F`, the Inhibition in test [1] came out at 12.92%; in test [2], 0.48%.

Consider `CCOc1ccc(-n2ccn3c(SCC(=O)Nc4ccc(C)cc4)nnc3c2=O)cc1`, for which the values for the Inhibition in test [1] and in test [2] were 15.66% and 2.17%, respectively.

For the molecule `COc1cc(NC(=O)Cn2nc3c(N4CCCC4)nccn3c2=O)cc(OC)c1`, the Inhibition is 5.55% in test [1] and -2.57% in test [2].

Consider `COc1ccc(NC(=O)Cn2nc3ccc(SC(C)(C)C)nn3c2=O)cc1Cl`, for which the Inhibition in test [1] is on record as -0.4%; in test [2], -6.93%.

For `CCOc1ccc(-c2nc(CSc3nc4ccccc4n4c(C(C)C)nnc34)c(C)o2)cc1`, the Inhibition is listed as -10.96% in test [1] and -11.72% in test [2].

Turning to `CCOc1ccc(NC(=O)Cn2nc3c(N4CCCC(C)C4)nccn3c2=O)cc1` (configuration not stated), the figures for the Inhibition in test [1] and in test [2] were 4.96% and -4.53%, respectively.

Take `CCc1nnc2c(SCC(=O)Nc3c(C)cc(C)cc3C)nc3ccccc3n12`: the Inhibition is given as 7.54% in test [1] and 3.61% in test [2].

With `O=c1c2nnc(SCc3cccc(C(F)(F)F)c3)n2ccn1-c1ccc(Br)cc1`, the Inhibition in test [1] is on record as 11.27%; in test [2], -4.81%.

With `Cc1ccc(NC(=O)Cn2nc3ccc(C(=O)NCc4ccccc4)cn3c2=O)c(Br)c1`, the Inhibition in test [1] is -7.88%; in test [2], -9.76%.

For `O=C(Cn1nc2c3c4c(sc3ncn2c1=O)CCCC4)Nc1ccc2c(c1)OCO2`, the Inhibition in test [1] is on record as -0.05%; in test [2], -3.47%.

As for `CSc1cccc(NC(=O)Cn2nc3ccc(SC4CCCCC4)nn3c2=O)c1`, the Inhibition in test [1] was -9.19%; in test [2] it was -2.76%.

Regarding `COc1ccc(-c2cc3c4nnc(SCC(=O)Nc5ccccc5Cl)n4ccn3n2)cc1`, the Inhibition in test [1] is reported as -12.96%; in test [2] it was -8.41%.

Regarding `Cc1cc(C)cc(NC(=O)Cn2nc3ccc(SCc4ccc(Cl)cc4)nn3c2=O)c1`, the Inhibition in test [1] is reported as -7.67%; in test [2], -11.38%.

Regarding `CCc1ccc(NC(=O)Cn2nc3n(Cc4cccs4)c(=O)c4sccc4n3c2=O)cc1`, the Inhibition in test [1] is on record as -0.38%; in test [2], 5.1%.

Consider `Cc1cc2nn(CC(=O)NC3CCCCC3)c(=O)n2c(Nc2ccc(F)c(C)c2)n1`, for which the Inhibition is on record as 11.08% in test [1] and 0.19% in test [2].

In the case of `O=C(Cn1nc2nc(Nc3ccc(F)cc3)ccn2c1=O)NCc1ccc(F)cc1Cl`, the Inhibition in test [1] is on record as 7.6%; in test [2], -1.86%.

Turning to `COc1cccc(-n2ccn3c(SCc4c(F)cccc4Cl)nnc3c2=O)c1`, the Inhibition in test [1] is 2.96%; in test [2], -9.46%.
